The source of these data is PubChem BioAssay (NCI).

The assay is described as follows: NCI Yeast Anticancer Drug Screen. Data for the rad50 strain (AID 155).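 Note: 0% = growth of vehicle-only cultures of the same strain.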 Conditions: S. cerevisiae rad50 strain growth inhibition, active compounds read high. On the procedure:
Growth inhibition of yeast strains with defined genetic alterations is measured as a screen for potential anti-cancer activity. Selected strains with alterations in DNA damage repair or cell cycle control were exposed to compounds and growth inhibition was measured relative to vehicle treated controls. The strain used in this assay is rad50

[1] abbreviates: at 5.0 µM (retest, dose inferred, filed as 0.5).
Setting [2] is: at 50.0 µM (retest, dose inferred, filed as 5.0).

Structures are written as SMILES. This is part of a sample that, as a whole, favours compounds with a hit. Of some 79,000 tested, about 15% had one in any assay. A number with no mark means an inactive call. Active and inactive are the calls of the source. Cut-off read from the data, not from the text of the source: active = growth inhibition above about 70%; inactive = the rest.

In the case of `CCCCCCCCN1COCC(COc2ccccc2C)OC1` (stereo not given), the growth inhibition is, setting by setting: (at 1.2 µM) -2%; (at 3.7 µM) -4%; under setting [1], 0%; (at 11.0 µM) 3%; (at 33.0 µM) 5%; under setting [2], 5%. For the same compound, the growth inhibition was 97.3% (active) (at 50.0 µM) and 99% (active) (at 100.0 µM).

As for `Cc1ccc(S(=O)(=O)NC(=O)C2C(=O)CC3(CCCCC3)CC2=O)cc1`, the growth inhibition by setting is: (at 1.2 µM) -12%; (at 3.7 µM) -6%; under setting [1], 10%; (at 11.0 µM) -23%; (at 33.0 µM) 5%; under setting [2], 25%. Also, the growth inhibition is, setting by setting: (at 50.0 µM) -9.4%; (at 100.0 µM) 35%.

Regarding `COc1c2c(c3c(c1CCC(=O)O)OC(C)(C)C=C3)OC(C)(C)C=C2`, the growth inhibition (at 1.2 µM) is -1%; the growth inhibition (at 3.7 µM) was -3%; the growth inhibition under setting [1] was 15%; the growth inhibition (at 11.0 µM) was 19%; the growth inhibition (at 33.0 µM) is 54%; the growth inhibition under setting [2] was 45%. Further, the growth inhibition (at 50.0 µM) is 58.2% and the growth inhibition (at 100.0 µM) is 98% (active).

Turning to `CCCNC(=O)OCc1c(COC(=O)NCCC)c(-c2ccc(Cl)c(Cl)c2)n2c1CCC2`, the growth inhibition (at 1.2 µM) is -39%; the growth inhibition (at 3.7 µM) was -43%; the growth inhibition under setting [1] is 21%; the growth inhibition (at 11.0 µM) was -27%; the growth inhibition (at 33.0 µM) was 1%; the growth inhibition under setting [2] was 42%. The growth inhibition reads like this: (at 50.0 µM) 61.9%; (at 100.0 µM) 50%.

With `O=C(O)C1CCCCC1c1c2ccc(=O)cc-2oc2cc(O)ccc12` (stereo not given), the growth inhibition was 16% (at 1.2 µM); 19% (at 3.7 µM); 52% under setting [1]; 9% (at 11.0 µM); 28% (at 33.0 µM); 95% (active) under setting [2]. The growth inhibition by setting is: (at 50.0 µM) 86.3% (active); (at 100.0 µM) 90% (active).
